# Tests used:
# [1] = target: T1, Tyrosine-protein kinase ITK/TSK (Homo sapiens) (UniProt Q08881); details: at 1 µM;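 further: values are mean percent inhibition of ITK from the GSK PKIS screen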
# T1 sequence (whole entry): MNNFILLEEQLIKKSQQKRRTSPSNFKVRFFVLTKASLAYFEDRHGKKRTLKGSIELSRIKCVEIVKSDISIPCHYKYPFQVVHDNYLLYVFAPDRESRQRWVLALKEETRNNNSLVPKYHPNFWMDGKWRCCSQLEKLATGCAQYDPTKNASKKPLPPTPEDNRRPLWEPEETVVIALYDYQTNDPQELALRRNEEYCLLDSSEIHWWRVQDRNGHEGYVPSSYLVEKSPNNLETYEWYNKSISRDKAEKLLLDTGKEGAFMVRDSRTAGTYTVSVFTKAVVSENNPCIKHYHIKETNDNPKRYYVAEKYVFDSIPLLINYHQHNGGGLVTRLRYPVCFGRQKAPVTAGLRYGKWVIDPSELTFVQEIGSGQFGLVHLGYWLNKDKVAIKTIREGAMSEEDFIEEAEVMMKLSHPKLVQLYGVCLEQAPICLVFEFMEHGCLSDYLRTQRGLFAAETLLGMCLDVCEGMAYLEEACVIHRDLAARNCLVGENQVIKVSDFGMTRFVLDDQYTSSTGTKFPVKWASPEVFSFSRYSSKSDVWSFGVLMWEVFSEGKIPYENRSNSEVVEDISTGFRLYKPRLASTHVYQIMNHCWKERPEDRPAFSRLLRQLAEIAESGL
# [2] = target: Tyrosine-protein kinase JAK1 (Homo sapiens) (UniProt P23458); details: at 0.1 µM
# [3] = target: Tyrosine-protein kinase JAK1 (Homo sapiens) (UniProt P23458); details: at 1 µM
# [4] = target: Tyrosine-protein kinase JAK2 (Homo sapiens) (UniProt O60674); details: at 0.1 µM
# [5] = target: Tyrosine-protein kinase JAK2 (Homo sapiens) (UniProt O60674); details: at 1 µM
# [6] = target: T2, Tyrosine-protein kinase JAK3 (Homo sapiens) (UniProt P52333); details: at 0.1 µM
# T2 sequence (whole entry): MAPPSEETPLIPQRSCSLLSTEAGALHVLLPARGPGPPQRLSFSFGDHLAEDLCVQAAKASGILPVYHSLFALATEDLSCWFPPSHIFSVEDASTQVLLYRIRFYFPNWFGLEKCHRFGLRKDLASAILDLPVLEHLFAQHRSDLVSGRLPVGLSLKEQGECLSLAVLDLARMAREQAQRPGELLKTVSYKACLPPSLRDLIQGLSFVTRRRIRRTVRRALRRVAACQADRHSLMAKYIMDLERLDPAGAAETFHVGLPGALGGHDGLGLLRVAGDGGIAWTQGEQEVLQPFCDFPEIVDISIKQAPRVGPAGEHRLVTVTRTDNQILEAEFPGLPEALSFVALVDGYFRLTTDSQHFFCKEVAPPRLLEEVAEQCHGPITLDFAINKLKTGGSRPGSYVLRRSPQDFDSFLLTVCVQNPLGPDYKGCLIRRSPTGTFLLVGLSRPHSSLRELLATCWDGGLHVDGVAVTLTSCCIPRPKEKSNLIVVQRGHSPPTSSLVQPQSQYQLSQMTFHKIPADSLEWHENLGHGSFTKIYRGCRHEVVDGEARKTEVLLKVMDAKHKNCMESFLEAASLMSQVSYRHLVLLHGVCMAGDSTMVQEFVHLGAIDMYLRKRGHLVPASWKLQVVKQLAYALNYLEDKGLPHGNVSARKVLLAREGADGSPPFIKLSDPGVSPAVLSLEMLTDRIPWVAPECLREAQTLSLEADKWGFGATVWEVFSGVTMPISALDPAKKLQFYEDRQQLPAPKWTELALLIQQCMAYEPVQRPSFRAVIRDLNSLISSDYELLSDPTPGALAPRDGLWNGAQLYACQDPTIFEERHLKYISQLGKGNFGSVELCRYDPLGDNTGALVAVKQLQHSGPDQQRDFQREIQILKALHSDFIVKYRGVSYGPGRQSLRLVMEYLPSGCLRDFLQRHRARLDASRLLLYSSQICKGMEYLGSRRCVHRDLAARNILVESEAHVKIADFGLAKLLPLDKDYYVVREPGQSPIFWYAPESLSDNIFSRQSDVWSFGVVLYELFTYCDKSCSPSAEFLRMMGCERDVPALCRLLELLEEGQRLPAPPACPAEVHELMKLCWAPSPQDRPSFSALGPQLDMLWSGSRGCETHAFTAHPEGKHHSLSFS
# [7] = target: T2, Tyrosine-protein kinase JAK3 (Homo sapiens); details: at 1 µM
# [8] = target: Vascular endothelial growth factor receptor 2 (Homo sapiens) (UniProt P35968); details: at 0.1 µM
# [9] = target: Vascular endothelial growth factor receptor 2 (Homo sapiens) (UniProt P35968); details: at 1 µM
# [10] = target: Mast/stem cell growth factor receptor Kit (Homo sapiens) (UniProt P10721); details: at 0.1 µM;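 further: values are mean inhibition of KIT, from the GSK PKIS dataset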
# Sequence of Mast/stem cell growth factor receptor Kit (Homo sapiens) (P10721 whole entry): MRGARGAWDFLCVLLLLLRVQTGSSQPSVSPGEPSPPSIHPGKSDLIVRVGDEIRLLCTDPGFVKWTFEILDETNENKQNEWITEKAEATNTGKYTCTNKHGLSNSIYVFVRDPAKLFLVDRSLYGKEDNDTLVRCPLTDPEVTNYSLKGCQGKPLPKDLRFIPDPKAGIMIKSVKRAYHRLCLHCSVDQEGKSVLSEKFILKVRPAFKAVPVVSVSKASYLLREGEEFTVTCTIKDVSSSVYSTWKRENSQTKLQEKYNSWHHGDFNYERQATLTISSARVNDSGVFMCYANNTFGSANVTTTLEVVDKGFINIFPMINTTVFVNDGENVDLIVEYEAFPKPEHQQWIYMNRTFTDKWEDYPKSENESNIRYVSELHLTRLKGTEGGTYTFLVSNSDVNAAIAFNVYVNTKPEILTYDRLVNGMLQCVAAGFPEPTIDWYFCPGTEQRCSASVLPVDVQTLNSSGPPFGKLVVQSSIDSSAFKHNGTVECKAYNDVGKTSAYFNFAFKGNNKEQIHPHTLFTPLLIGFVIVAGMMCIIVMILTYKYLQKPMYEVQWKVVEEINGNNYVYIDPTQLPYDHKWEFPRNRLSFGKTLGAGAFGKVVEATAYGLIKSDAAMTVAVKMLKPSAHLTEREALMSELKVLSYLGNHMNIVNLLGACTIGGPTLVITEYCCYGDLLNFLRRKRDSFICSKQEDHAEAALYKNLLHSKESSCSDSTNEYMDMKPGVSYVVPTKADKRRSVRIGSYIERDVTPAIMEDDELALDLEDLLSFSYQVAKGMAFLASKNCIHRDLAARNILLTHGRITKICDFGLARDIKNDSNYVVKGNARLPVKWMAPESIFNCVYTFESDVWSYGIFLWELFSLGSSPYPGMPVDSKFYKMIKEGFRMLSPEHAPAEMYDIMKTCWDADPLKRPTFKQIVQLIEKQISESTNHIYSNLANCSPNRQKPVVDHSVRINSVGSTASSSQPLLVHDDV
# Sequence of Tyrosine-protein kinase JAK1 (Homo sapiens) (P23458 whole entry): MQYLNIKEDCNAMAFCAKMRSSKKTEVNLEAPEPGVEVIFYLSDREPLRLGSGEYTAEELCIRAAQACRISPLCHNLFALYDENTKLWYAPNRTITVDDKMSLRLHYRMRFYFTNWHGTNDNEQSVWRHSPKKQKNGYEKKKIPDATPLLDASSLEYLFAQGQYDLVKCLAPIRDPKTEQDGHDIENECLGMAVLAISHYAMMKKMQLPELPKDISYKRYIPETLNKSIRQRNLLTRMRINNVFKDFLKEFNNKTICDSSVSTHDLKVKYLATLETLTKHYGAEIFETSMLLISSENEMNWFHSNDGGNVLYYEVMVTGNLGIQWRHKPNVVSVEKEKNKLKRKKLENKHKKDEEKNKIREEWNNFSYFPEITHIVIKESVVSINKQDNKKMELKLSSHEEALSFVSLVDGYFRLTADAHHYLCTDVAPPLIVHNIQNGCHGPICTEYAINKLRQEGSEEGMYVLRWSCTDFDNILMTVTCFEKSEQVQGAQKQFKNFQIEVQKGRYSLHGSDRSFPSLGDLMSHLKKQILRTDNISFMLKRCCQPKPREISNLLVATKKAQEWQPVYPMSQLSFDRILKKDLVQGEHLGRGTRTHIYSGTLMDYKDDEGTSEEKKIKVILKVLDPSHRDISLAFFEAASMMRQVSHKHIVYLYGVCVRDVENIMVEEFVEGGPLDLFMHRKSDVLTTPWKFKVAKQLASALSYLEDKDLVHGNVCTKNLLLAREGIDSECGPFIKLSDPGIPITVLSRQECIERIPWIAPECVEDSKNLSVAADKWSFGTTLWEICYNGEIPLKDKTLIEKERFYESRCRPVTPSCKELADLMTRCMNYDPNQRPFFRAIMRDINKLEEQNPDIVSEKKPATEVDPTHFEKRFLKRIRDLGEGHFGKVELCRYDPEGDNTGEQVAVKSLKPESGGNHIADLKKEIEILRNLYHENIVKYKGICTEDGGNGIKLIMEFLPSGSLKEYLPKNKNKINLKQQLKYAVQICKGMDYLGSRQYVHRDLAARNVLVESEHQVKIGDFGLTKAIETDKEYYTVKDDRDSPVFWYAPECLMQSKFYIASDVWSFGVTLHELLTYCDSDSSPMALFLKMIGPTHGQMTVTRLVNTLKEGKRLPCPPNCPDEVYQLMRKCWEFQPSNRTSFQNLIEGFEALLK
# Sequence of Vascular endothelial growth factor receptor 2 (Homo sapiens) (P35968 whole entry): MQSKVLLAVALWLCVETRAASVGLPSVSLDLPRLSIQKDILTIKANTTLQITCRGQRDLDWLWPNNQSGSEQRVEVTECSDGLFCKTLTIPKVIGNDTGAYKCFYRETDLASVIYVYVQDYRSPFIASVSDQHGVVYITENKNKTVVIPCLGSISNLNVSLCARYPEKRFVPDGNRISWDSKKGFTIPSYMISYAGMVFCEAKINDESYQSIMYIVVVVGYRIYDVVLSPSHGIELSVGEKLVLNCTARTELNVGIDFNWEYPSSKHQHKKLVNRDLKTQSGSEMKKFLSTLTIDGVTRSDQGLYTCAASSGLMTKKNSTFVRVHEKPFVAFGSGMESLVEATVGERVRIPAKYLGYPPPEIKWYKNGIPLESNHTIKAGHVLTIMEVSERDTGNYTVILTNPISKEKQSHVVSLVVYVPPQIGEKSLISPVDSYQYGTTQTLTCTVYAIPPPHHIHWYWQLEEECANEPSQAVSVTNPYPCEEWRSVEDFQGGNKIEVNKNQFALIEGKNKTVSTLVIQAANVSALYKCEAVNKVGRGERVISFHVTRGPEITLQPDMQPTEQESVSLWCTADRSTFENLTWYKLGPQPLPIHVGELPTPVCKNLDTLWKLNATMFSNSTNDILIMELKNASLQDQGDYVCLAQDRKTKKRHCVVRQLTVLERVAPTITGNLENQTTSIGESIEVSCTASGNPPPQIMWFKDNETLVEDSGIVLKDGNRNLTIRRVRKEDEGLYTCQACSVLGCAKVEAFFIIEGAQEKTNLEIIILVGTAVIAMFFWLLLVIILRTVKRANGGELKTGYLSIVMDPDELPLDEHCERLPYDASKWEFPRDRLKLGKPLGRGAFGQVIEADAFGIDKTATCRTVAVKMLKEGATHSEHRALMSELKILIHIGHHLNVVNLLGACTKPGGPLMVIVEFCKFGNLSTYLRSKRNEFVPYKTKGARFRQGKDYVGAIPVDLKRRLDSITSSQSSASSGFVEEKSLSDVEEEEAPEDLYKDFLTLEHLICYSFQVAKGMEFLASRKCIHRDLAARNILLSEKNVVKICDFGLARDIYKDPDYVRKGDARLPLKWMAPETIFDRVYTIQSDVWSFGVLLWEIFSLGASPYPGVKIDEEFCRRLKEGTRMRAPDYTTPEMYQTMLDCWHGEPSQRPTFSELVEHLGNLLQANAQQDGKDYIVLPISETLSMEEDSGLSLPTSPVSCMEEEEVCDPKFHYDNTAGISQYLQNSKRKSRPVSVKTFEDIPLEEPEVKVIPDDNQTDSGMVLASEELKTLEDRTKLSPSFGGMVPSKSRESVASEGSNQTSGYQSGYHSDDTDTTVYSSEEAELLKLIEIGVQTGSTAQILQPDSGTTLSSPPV
# Sequence of Tyrosine-protein kinase JAK2 (Homo sapiens) (O60674 whole entry): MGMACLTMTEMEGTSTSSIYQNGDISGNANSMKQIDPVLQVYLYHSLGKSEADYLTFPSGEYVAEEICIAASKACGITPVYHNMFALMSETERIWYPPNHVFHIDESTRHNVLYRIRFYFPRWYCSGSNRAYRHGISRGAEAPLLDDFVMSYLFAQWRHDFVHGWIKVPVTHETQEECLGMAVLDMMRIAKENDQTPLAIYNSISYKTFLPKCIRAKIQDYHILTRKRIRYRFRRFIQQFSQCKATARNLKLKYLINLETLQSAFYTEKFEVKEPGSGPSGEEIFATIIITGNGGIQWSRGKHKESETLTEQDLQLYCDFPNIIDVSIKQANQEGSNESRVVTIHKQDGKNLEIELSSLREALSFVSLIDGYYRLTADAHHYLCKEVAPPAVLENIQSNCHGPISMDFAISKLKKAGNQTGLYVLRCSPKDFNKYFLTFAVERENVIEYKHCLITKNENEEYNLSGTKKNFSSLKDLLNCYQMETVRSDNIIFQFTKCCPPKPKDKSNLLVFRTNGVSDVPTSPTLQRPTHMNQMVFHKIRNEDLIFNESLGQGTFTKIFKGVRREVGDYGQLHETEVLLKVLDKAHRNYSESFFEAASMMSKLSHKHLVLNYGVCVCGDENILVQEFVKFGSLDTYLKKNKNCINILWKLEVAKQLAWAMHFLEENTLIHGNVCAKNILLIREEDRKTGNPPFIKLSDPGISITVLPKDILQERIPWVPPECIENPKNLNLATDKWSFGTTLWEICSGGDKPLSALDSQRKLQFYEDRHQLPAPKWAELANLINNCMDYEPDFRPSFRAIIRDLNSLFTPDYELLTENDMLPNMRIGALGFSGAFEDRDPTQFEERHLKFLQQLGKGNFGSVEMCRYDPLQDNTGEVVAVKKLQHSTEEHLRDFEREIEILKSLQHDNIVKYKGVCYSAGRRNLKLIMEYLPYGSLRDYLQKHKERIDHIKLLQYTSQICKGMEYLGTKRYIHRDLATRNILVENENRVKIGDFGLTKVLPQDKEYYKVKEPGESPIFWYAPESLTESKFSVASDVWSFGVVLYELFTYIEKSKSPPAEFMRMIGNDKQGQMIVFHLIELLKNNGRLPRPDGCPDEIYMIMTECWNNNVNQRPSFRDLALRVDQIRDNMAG
SMILES,inhibition [1],inhibition [2],inhibition [3],inhibition [4],inhibition [5],inhibition [6],inhibition [7],inhibition [8],inhibition [9],inhibition [10]
COc1cc(N2CCN(C(C)C)CC2)ccc1Nc1nc(Nc2ccc(F)cc2C(=O)NC[C@@H](O)CO)c2cc[nH]c2n1,-1.4%,3.78%,12.3%,0.29%,1.56%,-5.03%,-8.11%,5.49%,8.49%,4.46%
NCc1ccc(-n2c(-c3nonc3N)nc3cnccc32)cc1,2.4%,4.99%,5.42%,1.95%,2.09%,-0.04%,1.57%,10.5%,22.8%,5.81%
COc1cc2ncn(-c3cc(OCc4ccccc4C(F)(F)F)c(C(C)=O)s3)c2cc1OC,6.89%,2.15%,2.47%,1.06%,-0.01%,-2.98%,-1.59%,3.96%,7.57%,3.46%
CN1CCN(CCCNc2nc3ccc(Oc4ccc(NC(=O)Nc5cc(C(F)(F)F)ccc5F)cc4)cc3[nH]2)CC1,-1.94%,6.45%,1.78%,3.76%,6.4%,-2.58%,0.29%,38.6%,71.9%,48.5%
Cc1ccc(NC(=O)c2ccoc2)cc1-c1ccc(C(=O)NCC2CC2)cc1,1.05%,1%,2.95%,0%,-1.25%,-1.84%,-0.47%,15.3%,62%,1.57%
O=C(Nc1n[nH]c2cc(-c3cc(F)ccc3F)ccc12)C1CC1,7.94%,3.49%,8.44%,1.64%,1.73%,-0.26%,-0.99%,6.28%,12%,4.01%
Fc1ccc(-c2ncn(CCCN3CCOCC3)c2-c2ccncc2)cc1,1.2%,1.72%,-1.2%,-0.43%,0.65%,0.1%,1.07%,-0.88%,1%,-3.23%
c1ccc(-c2n[nH]cc2-c2ccnc(-c3ccc(OCCN4CCOCC4)cc3)c2)nc1,3.99%,6.98%,4.5%,0.47%,-0.22%,6.96%,5.88%,13.7%,60.8%,0.56%
FC(F)(F)c1cccc(Nc2nccc(-c3cnn4nc(-c5ccccc5)ccc34)n2)c1,3.33%,-0.86%,0.5%,-0.15%,0.22%,-1.84%,-0.12%,0.05%,6.02%,5.78%
NC(=O)c1cc(-c2ccncc2)cc(-c2ccccc2)c1N,1.74%,6.03%,4.31%,2.14%,1.86%,-1.25%,-1.1%,3.91%,10.7%,23%
NC(=O)Cc1ccccc1Oc1nccc(-c2c(-c3ccc(F)cc3)ncn2C2CCNCC2)n1,1%,2.63%,-2.73%,0.56%,-0.85%,-1.1%,0.74%,1.89%,3.48%,1.71%
CN(C)CCOc1ccc(-c2cc(-c3ccc4c(c3)CCC4=NO)c(-c3ccncc3)o2)cc1,0.28%,1.5%,0.68%,0.4%,-1.64%,-0.61%,1.8%,-0.68%,0.23%,-2.06%
O=C1NC(=O)C(c2cccc(Cl)c2)=C1Nc1ccc(Cl)c(C(=O)O)c1,0.9%,4.75%,13.7%,0.64%,0.7%,-0.9%,9.29%,6.04%,23.5%,6.54%
COc1ccc(-c2ccc3c(NC(=O)C4CC4)n[nH]c3n2)cc1,2.25%,2.09%,10.9%,-0.18%,-0.27%,-1%,0.12%,0.66%,3.4%,0.69%
CS(=O)(=O)CCNCc1ccc(-c2ccc3ncnc(Nc4ccc(OCc5ccccc5)c(Br)c4)c3c2)o1,-2.69%,3.52%,3.08%,1.19%,-1.02%,-5.54%,-5.98%,10.1%,11.1%,3.38%
CN(C)c1ccc2c(c1)/C(=C/Nc1ccc(S(N)(=O)=O)cc1)C(=O)N2,3.68%,0.51%,14.2%,0.74%,2.09%,-0.16%,20.4%,14.6%,53.6%,4.04%
COc1cc2ncn(-c3cc(OCCc4ccccc4)c(C(N)=O)s3)c2cc1OC,2.27%,1.72%,-5.52%,0.93%,0.41%,-0.27%,-0.4%,3.48%,17%,0.95%

SMILES,inhibition [1],inhibition [2],inhibition [3],inhibition [4],inhibition [5],inhibition [6],inhibition [7],inhibition [8],inhibition [9],inhibition [10]
C[C@@H](Oc1cc(-n2cnc3ccc(OC4CCN(C)CC4)cc32)sc1C(N)=O)c1ccccc1Cl,-1.75%,0.47%,-0.07%,4.66%,2.46%,-5.38%,13.5%,9.62%,40.3%,5.05%
CCC(=O)Nc1ccc(C)c(-c2ccc(C(=O)NCC3CC3)cc2)c1,-0.1%,2.44%,4.69%,1.7%,1.15%,-1.95%,-0.85%,3.67%,9.29%,4.93%
Fc1ccc(-c2c(-c3ccncc3)nc3n2CCS3)cc1,-2.17%,1.7%,10.2%,0.77%,4.51%,-3.51%,2.02%,5.2%,9.29%,3.82%
Clc1ccc(CNc2nccc(-c3cnn4ncccc34)n2)cc1,1.37%,-0.37%,-0.62%,1.52%,3.6%,-0.04%,2.94%,0.99%,2.77%,5%
COc1cc(Nc2ncc(-c3ccccc3)o2)cc(OC)c1OC,2.92%,-8.6%,-0.54%,-0.76%,5.24%,-0.1%,12.7%,7.23%,48%,85.4%
CCS(=O)(=O)c1ccc(OC)c(Nc2ncc(-c3ccccc3Cl)o2)c1,1.73%,5.17%,-2.96%,1.84%,0.94%,0.9%,4.04%,8.35%,33.8%,17.3%
O=C(NCC1CC1)c1ccc(-c2cccc(C(=O)NC3CC3)c2)cc1,2.71%,0.26%,-6.93%,1.73%,0.94%,-0.66%,0.07%,5.99%,8.55%,1.06%
NC(=O)c1ccc(Oc2nccc(-c3c(-c4ccc(F)cc4)ncn3C3CCNCC3)n2)cc1,2.32%,3.88%,0.7%,2.78%,3.18%,-0.36%,-0.92%,4.96%,9.7%,7.24%
Cc1ccc(C(=O)NC(C)C)cc1-c1ccc(C(=O)NCC2CC2)cc1,-0.47%,-3.33%,-1.59%,-1.52%,-1.28%,0.73%,1.51%,-1.43%,0.78%,-2.99%
COc1cc(C)c(N(C)C(=O)CN(C)C)cc1Nc1nc(Nc2cccc(F)c2C(N)=O)c2cc[nH]c2n1,-1.94%,3.43%,-5.28%,0.96%,1.71%,-3.43%,-3.47%,1.87%,1.78%,0.03%
O=C1Nc2ccccc2/C1=C/Nc1ccc(-n2cncn2)cc1,4.51%,5.01%,29.9%,0.53%,0.69%,-1.1%,6.49%,7.9%,37.3%,21.5%
O=C(Nc1n[nH]c2cc(-c3ccccc3)ccc12)C1CC1,2.12%,2.85%,7.69%,2.26%,0.77%,-1.69%,0.16%,4.79%,12.6%,3.52%
COc1cccc(-n2cnc3c(N/N=C/c4ccncc4)ncnc32)c1,-1.27%,4.44%,16.3%,0.27%,0.37%,-2.48%,-2.19%,-0.11%,11.2%,33.4%
O=C1Nc2ccc(I)cc2C1=Cc1cc(Br)c(O)c(Br)c1,1.44%,1.44%,2.67%,2.54%,3%,-0.81%,-3.69%,5.81%,9.7%,5.45%
CCS(=O)(=O)c1ccc(OC)c(Nc2ncc(-c3cccc(-c4ccccc4F)c3)o2)c1,2.37%,-2.17%,1.93%,0.19%,2.27%,1.2%,13.9%,66.9%,89.5%,53.7%
Fc1ccc(-c2ncn(C3CCNCC3)c2-c2ccnc(Oc3ccc(F)c(F)c3)n2)cc1,-2.62%,3.04%,7.49%,1.1%,0.69%,-5.49%,-1.81%,6.78%,11.5%,1.92%
N#Cc1ccc(Oc2nccc(-c3c(-c4ccc(F)cc4)ncn3C3CCNCC3)n2)cc1,0.22%,3.07%,3.3%,1.47%,0.75%,-3.92%,1.56%,3.95%,4.78%,6.17%
